Bioassay records as filed in PubChem.
CHT allo act – CHT positive allosteric modulators, primary screen, cell-based, membrane potential dye, choline EC20; B-score at 10 µM; actives 0.49% (n = 310,000); High affinity choline transporter 1 (Homo sapiens), Q9GZV3; CHT-expressing cells; stronger effect = higher value; LV-AA mutant CHT in HEK293 cells; AID 488977, 2010;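 active means initial fluorescence not abnormally high and integrated response B-score, plate-corrected, over 3 SD above library mean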
Target sequence (Q9GZV3 whole entry, looked up): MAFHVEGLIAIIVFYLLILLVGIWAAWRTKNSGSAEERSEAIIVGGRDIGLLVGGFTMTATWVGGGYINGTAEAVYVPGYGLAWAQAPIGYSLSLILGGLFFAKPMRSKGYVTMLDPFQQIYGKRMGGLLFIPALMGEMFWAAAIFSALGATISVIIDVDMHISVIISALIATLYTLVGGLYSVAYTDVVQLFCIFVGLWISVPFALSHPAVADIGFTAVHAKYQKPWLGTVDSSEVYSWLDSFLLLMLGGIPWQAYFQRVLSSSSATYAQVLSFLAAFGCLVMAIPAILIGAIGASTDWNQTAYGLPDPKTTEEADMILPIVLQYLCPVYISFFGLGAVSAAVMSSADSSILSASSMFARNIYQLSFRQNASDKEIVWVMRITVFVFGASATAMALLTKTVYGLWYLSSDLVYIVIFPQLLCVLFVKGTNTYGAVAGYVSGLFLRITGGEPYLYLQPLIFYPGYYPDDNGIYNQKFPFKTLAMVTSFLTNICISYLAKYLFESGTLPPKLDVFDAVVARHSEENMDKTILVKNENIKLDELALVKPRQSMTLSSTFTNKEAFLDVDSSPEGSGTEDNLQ
H9c2 TAG inh – inhibitors of triacylglycerol accumulation, primary screen, cell-based, uHTS, fluorescence, H9c2; H9c2 cells, Nile Red lipid (TAG) fluorescence; cells loaded with 200 µM oleic acid; actives 0.66% (n = 230,000); inhibition, % at 12.5 µM;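 active means pattern-corrected inhibition of lipid staining of at least 50% with the nuclear-stain viability signal not falling by more than 50%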;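 further: 0% = DMSO wells and 100% = triacsin C control wells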
beta cell repl – inducers of MIN6 beta-cell proliferation, primary screen, ATP luminescence, uHTS; MIN6 cells proliferation, ATPlite luminescence, 48 h; cells starved in 0.2% serum; 100% = growth in 10% serum; proliferation, % at 10 µM; actives 0.29% (n = 330,000);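 active means compounds whose signal lies at least 3.5 SD above the mean of all wells on their plate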;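 further: 0% = DMSO-treated cells in low-serum medium and 100% = 10% serum control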
CHT inh – inhibitors of human choline transporter CHT | actives 0.86% (n = 310,000) | CHT-expressing cells, membrane potential dye, choline response; stronger effect = lower value | High affinity choline transporter 1 (Homo sapiens), Q9GZV3 | B-score at 10 µM;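 active means B-score over 3 SD under the library average, and starting fluorescence ratio not unusually high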;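 further: choline stimulus applied at its EC90 after an EC20 pre-addition; B-score computed on integrated fluorescence ratio after choline addition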
CHT inh conf – CHT inhibitors, confirmation, cell-based, membrane potential dye, duplicate; CHT activity remaining % of control (stronger effect = lower value), % at 10 µM; CHT-expressing cells, choline membrane potential dye; LV-to-AA substituted CHT, HEK293 cells; actives 70% (n = 2,400); shares compounds with CHT inh; AID 493221, 2011;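 active means choline transporter activity left, mean of duplicates at 10 µM, below buffer-only control mean minus 3 SD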;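 further: depolarization triggered by choline at its EC90 following an EC20 pre-addition; 0% = hemicholinium-3 full block and 100% = buffer-only control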
HEK293 MPD ctr – membrane potential effects in parental HEK293, counter-screen for CHT inhibitor project, cell-based, membrane potential dye | shares compounds with CHT inh | membrane potential ratio readout (active if shifted either direction beyond buffer ±3SD; no single direction) at 10 µM | choline response; active = decrease or increase beyond buffer ±3SD | actives 4% (n = 2,400);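 further: parental cells lack the transporter so any hit is non-specific; ratio is peak minus trough fluorescence over baseline after EC90 choline challenge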
* hit, by the source's call; i = inactive; · = no result shown. This is a sample that favours compounds with a hit; in the whole collection about 1.7% have one here.

SMILES	CHT allo act	H9c2 TAG inh	beta cell repl	CHT inh	CHT inh conf	HEK293 MPD ctr
COc1cccc(N2C(=O)N(c3ccccc3)C3CS(=O)(=O)CC32)c1 (centres undefined)	i	·	0	-4.9*	70%*	i
Cc1n[nH]c(=O)c2c(NC(=O)CSc3nc4ccccc4c(=O)n3C(C)C)oc(C)c12	i	-5	0	-10*	48%*	i
CCOc1cc(/C=C2/C(=O)ON=C2C)cc(Br)c1O	i	·	-2	-9.6*	42%*	i
CCOC(=O)CSC1=C(C#N)C(c2ccccc2)C(C(C)=O)=C(C)N1 (centres undefined)	i	·	-2	-5.7*	i	i
Cc1c(Cl)cccc1NC(=O)C1CC2CCC1C2 (centres undefined)	i	4	4	i	·	·
O=C1c2ccccc2C(=O)c2c(Nc3ccc(CCO)cc3)ccc(O)c21	i	·	-5	-7.4*	67%*	i
CCc1nc2ccc(C(=O)NCc3ccc4c(c3)OCO4)cn2c1N(CC)Cc1cccc(Br)c1	·	12	·	·	·	·
CCc1ccc(-n2c(SCc3c(C)noc3C)nnc2-c2ccncc2)cc1	i	3	-1	-5.1*	i	i
CCCCNCCS(=O)(=O)NCc1ccc(OC)cc1	·	-9	·	·	·	·
Cc1ccccc1C(=O)N=c1ccn(-c2nc3ccccc3nc2NS(=O)(=O)c2ccc(F)cc2)cc1	i	·	-1	-5.9*	i	i
Cc1ccc(C(=O)Nc2ncc([N+](=O)[O-])s2)cc1	i	·	·	-5.9*	56%*	i
COc1ccc(N(CCCN2C(=O)c3cccc4cccc(c34)C2=O)C(=O)c2ccncc2)cc1	i	4	-1	-5.8*	69%*	i
COc1ccc(N2CCN(c3nc(NCCO)nc(N4CCOCC4)n3)CC2)cc1	i	41	0	-6.1*	i	i
CN(Cc1cccs1)c1ncnc2sccc12	i	-41	-3	-7.4*	50%*	i
COC(=O)/C=C1\SC(N2CCOCC2)=C(c2ccc(OC)cc2)C1=O	i	5	-5	i	·	·
Cc1ccc(S(=O)(=O)N(C)C)cc1NC(=O)C(C)OC(=O)C1CCC1 (centres undefined)	·	-11	-3	·	·	·
COc1ccc(NC(=O)CCC2CCCCC2)cc1S(=O)(=O)N1CCCCC1	i	·	-3	i	·	·
CCCNC(=O)COCc1cc(-c2ccc3c(c2)OCO3)on1	i	·	-1	i	·	·
Cc1cc(C)n(-c2nc3c(c(=O)[nH]c(=O)n3C)n2Cc2ccccc2)n1	i	-7	2	i	·	·
CCc1ccc(N(C(=O)c2csnn2)C(C(=O)NC(C)(C)CC)c2cccnc2)cc1 (centres undefined)	i	11	0	-5.1*	i	i
CCOC(=O)c1c(NC(=S)NC(C)=O)sc(C)c1C	i	·	0	i	·	·
Cc1ccc(NC(=O)COC(=O)c2ccc(C)c(S(=O)(=O)N3CCOCC3)c2)cc1	·	-14	-3	·	·	·
Cc1csc(NC(=O)CSc2nc(C(C)C)nc3ccccc23)n1	i	·	0	-5.9*	60%*	i
COc1ccc(C(CCN2CCCCC2)c2c(OC)cc(OC)c3c(-c4ccccc4)cc(=O)oc23)cc1 (centres undefined)	i	44	-8	-7.1*	38%*	i
O=C(C1CCN(S(=O)(=O)c2ccc3ccccc3c2)CC1)N1CCN(c2ncccn2)CC1	i	-15	-2	-6*	39%*	i
SMILES	CHT allo act	H9c2 TAG inh	beta cell repl	CHT inh	CHT inh conf	HEK293 MPD ctr
CN(C(=O)c1cc(-n2cnnc2)ccc1Cl)c1ccccc1	i	-1	-4	i	·	·
c1ccc(CCc2nn3c(Cc4ccccc4)nnc3s2)cc1	i	·	4	-5.4*	56%*	i
O=S(=O)(c1cnccc1N1CCN(CCO)CC1)N1CCCCC1	i	-1	-1	i	·	·
CCCCCn1c(=O)[nH]c2cc(C(=O)NCCCN3CCCCC3CC)ccc2c1=O (centres undefined)	i	·	1	-6*	41%*	i
COc1ccc(C2=NOC(C(=O)Nc3cccnc3)C2)cc1 (centres undefined)	i	-2	-3	i	·	·
CCOC(=O)c1c(NC(=O)CSc2nnc(-c3ccccc3)n2CC)sc(C(C)=O)c1C	i	·	-4	-5.3*	i	i
c1ccc2[nH]c(CSc3nc4ccccc4s3)nc2c1	i	·	-4	-6*	i	i
O=C(CN1CCC(NC(=O)c2ccccc2Cl)CC1)NCc1ccco1	i	·	0	i	·	·
Cc1ccc(NS(=O)(=O)c2ccc(-c3cnc(C4CC4)o3)cc2)cc1	i	·	-7	i	·	·
COc1ccc(N(C)S(=O)(=O)c2cccc(C(=O)NC3CCC(C)CC3)c2)cc1 (centres undefined)	i	4	-5	-6.3*	65%*	i
COc1ccccc1-c1cc(C(F)(F)F)nc(S(=O)(=O)CCCC(=O)NCc2ccc(F)cc2)n1	i	82	-7	i	·	·
C=C(C)CSc1nnc(CCCCCNC(=O)OC(C)(C)C)o1	i	0	-4	-6*	68%*	i
COc1ccc(C(CNC(=O)c2cc(S(=O)(=O)NCc3ccccc3)ccc2C)N2CCOCC2)cc1 (centres undefined)	i	4	-3	-10*	19%*	i
O=c1ccn([C@@H]2O[C@H](CNCc3ccc(-n4cccn4)cc3)[C@@H](O)[C@H]2O)c(=O)[nH]1	·	5	·	·	·	·
Cc1nn(-c2ccccc2)nc1C(=O)Nc1nnc(C(F)(F)F)s1	i	1	-4	-12*	43%*	i
NS(=O)(=O)c1cccc(NC(=O)CSc2nnc(C3CC3)n2Cc2ccccc2)c1	i	5	-1	-5.9*	i	i
CCN(CC)C(=O)Cn1ncc2c1-c1ccccc1OC2	i	1	-2	i	·	·
CCCCn1c(Oc2ccc(C(=O)OC)cc2)nc2c1c(=O)n(C)c(=O)n2C	i	·	-1	-6.8*	i	i
c1cc(Nc2ncnc3sccc23)cc(-c2nnc3n2CCCCC3)c1	i	-19	-2	-6*	57%*	i
